Values joined by “and” are separate entries in the source; they are usually repeats but may differ in a detail not shown here. Equal values may be shown once. Results filed as inconclusive are left out. Where a structure was tested more than once in an assay, its records may differ in their call. Active and inactive are the calls of the source. The call rests on the fitted dose curve; in most records, active means well fitted inhibition curve with a large enough effect; inconclusive means small, poorly fitted or top-dose-only effect; inactive means flat fitted curve, though single readings scatter.
What was measured:
[1] = Drug repurposing screens with cells derived from glioblastoma tumor samples (AID 1345199); conditions: GBM patient neurospheres viability, ATP luminescence, 48 h; further: nearly all actives have a fitted effect of over 40% in size
Procedure, shortened: (§1)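 Four patient lines of CD133+ GBM neurospheres were screened at several concentrations; hits were retested in those lines plus three slower-growing GBM lines, using 48-hour treatment and ATP-based viability.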

[2] = tested on: astro; assay: as above; conditions: viability, ATP luminescence, 48 h; series mostly up to 45.9 µM
Procedure, shortened: as §1

[3] = at 45.9 µM (top of the series), tumour line B
[4] = at 45.9 µM (top of the series), tumour line D
[5] = at 46 µM (top of the series), tumour line A
[6] = at 46.1 µM (top of the series), tumour line C
[7] = at 20 µM (top of the series), tumour line C
[8] = at 21.2 µM (top of the series), tumour line B
[9] = at 21.2 µM (top of the series), tumour line D
[10] = at 21.3 µM (top of the series), tumour line A
On the % scale 0 is the no-effect control and ±100 the full control effect; potency means the concentration at half of the fitted maximal effect.

O[C@H]1[C@H]2[C@H](O)CCCN2C[C@H]1O
inactive: activity, negative = cell killing [1, 3] 0.771% | activity, negative = cell killing [1, 4] -7.2% | activity, negative = cell killing [1, 5] -40.5% | activity, negative = cell killing [1, 6] -19.9% | Potency [2]

OC[C@@H](O)[C@H]1O[C@@H]2O[C@@H](C(Cl)(Cl)Cl)O[C@@H]2[C@H]1O
inactive: activity, negative = cell killing [1, 3] -12.9% | activity, negative = cell killing [1, 4] -1.55% | activity, negative = cell killing [1, 5] -29.4% | activity, negative = cell killing [1, 6] 7.8% | Potency [2]

CCCC(C)(COC(N)=O)COC(=O)NC1CC1 (stereo not given)
inactive: activity, negative = cell killing [1, 3] -5.97% | activity, negative = cell killing [1, 4] -18% | activity, negative = cell killing [1, 5] -25.6% | activity, negative = cell killing [1, 6] -16.6% | Potency [2]

CC1CCC(C(C)C)C(OC(=O)c2ccccc2N)C1 (stereo not given)
inactive: activity, negative = cell killing [1, 6] 13.8%
active: Potency ([1]; tumour line A) 12.6 µM | Potency ([1]; tumour line B) 35.5 µM

O=S(=O)(O)c1cc(O)ccc1O
inactive: activity, negative = cell killing [1, 7] 0.614% | activity, negative = cell killing [1, 8] -13.4% | activity, negative = cell killing [1, 9] -2.62% | activity, negative = cell killing [1, 10] -30% | Potency [2]

CC(N)Cc1ccc(O)cc1 (stereo not given)
inactive: activity, negative = cell killing [1, 3] -3.82% | activity, negative = cell killing [1, 4] -1.1% | activity, negative = cell killing [1, 5] -18.1% | activity, negative = cell killing [1, 6] 5.3% | Potency [2]

C[C@]12C[C@H]3S[C@H]3C[C@@H]1CC[C@@H]1[C@@H]2CC[C@]2(C)[C@@H](O)CC[C@@H]12
inactive: activity, negative = cell killing [1, 7] -0.246% | activity, negative = cell killing [1, 8] -21.3% | activity, negative = cell killing [1, 9] -16.8% | Potency [2]
active: Potency ([1]; tumour line A) 14.1 µM

CCOC(=O)/C=C(C)/C=C/C[C@@H](C)CCCC(C)C
inactive: activity, negative = cell killing [1, 3] -7.77% | activity, negative = cell killing [1, 4] 3.89% | activity, negative = cell killing [1, 5] -29.3% | activity, negative = cell killing [1, 6] -6.42% | Potency [2]

C[C@]12CC[C@H]3[C@@H](CCC4=C(Cl)C(=O)CC[C@@]43C)[C@@H]1CC[C@@H]2O
active: Potency ([1]; tumour line A) 12.6 µM
inactive: activity, negative = cell killing [1, 3] -16.4% | activity, negative = cell killing [1, 4] -29.9%

CN1c2ccccc2C(NCCCCCCC(=O)O)c2ccc(Cl)cc2S1(=O)=O (stereo not given)
inactive: activity, negative = cell killing [1, 3] -13.7% | activity, negative = cell killing [1, 4] 2.81% | activity, negative = cell killing [1, 5] -22.5% | activity, negative = cell killing [1, 6] -20.5%

CCCCC[C@@H](O)C1C(=O)OC(C)[C@H](O)/C=C/C=C/C=C/C=C/C=C(\C)C(O)C(O)C(O)C[C@H](O)C[C@H](O)C[C@H](O)C[C@H](O)C[C@@H]1O (stereo not given in full)
inactive: activity, negative = cell killing [1, 3] -7.45% and 7.1% | activity, negative = cell killing [1, 4] 14.9% and -7.76% | activity, negative = cell killing [1, 5] -18.3% and -29% | activity, negative = cell killing [1, 6] -15.7% and -7.35% | Potency [2]

C#CCN1CC(=O)N(COC(=O)C2C(C=C(C)C)C2(C)C)C1=O (stereo not given)
inactive: activity, negative = cell killing [1, 3] -9.8% | activity, negative = cell killing [1, 4] 15.2% | activity, negative = cell killing [1, 5] -23.1% | activity, negative = cell killing [1, 6] -15.9% | Potency [2]

NCC[C@H](O)C(=O)N[C@@H]1C[C@H](N)[C@@H](O[C@H]2O[C@H](CN)[C@@H](O)[C@H](O)[C@H]2N)[C@H](O[C@@H]2O[C@H](CO)[C@@H](O)[C@H]2O)[C@H]1O
inactive: activity, negative = cell killing [1, 7] -6.64% | activity, negative = cell killing [1, 8] -8.33% | activity, negative = cell killing [1, 9] -11.1% | activity, negative = cell killing [1, 10] -21.7% | Potency [2]

C[C@]12CC[C@H](OS(=O)(=O)O)CC1=CC[C@@H]1[C@@H]2CC[C@]2(C)C(=O)CC[C@@H]12
inactive: activity, negative = cell killing [1, 3] 3.89% | activity, negative = cell killing [1, 4] -2.35% | activity, negative = cell killing [1, 5] -29.4% | activity, negative = cell killing [1, 6] -15.3% | Potency [2]

CCCCCCCCCC(=O)O[C@H]1CC[C@H]2[C@@H]3CCC4=CC(=O)CC[C@]4(C)[C@H]3CC[C@]12C
inactive: activity, negative = cell killing [1, 3] -12.8% | activity, negative = cell killing [1, 4] -20.9% | activity, negative = cell killing [1, 6] -14.9%
active: Potency ([1]; tumour line A) 15.8 µM

CC(C)CCC(=O)O[C@H]1CC[C@H]2[C@@H]3CCC4=CC(=O)CC[C@]4(C)[C@H]3CC[C@]12C
active: Potency ([1]; tumour line A) 11.2 µM | Potency ([1]; tumour line B) 22.4 µM
inactive: activity, negative = cell killing [1, 6] -19.7%

CC(=O)Oc1ccc2c3c1O[C@H]1[C@@H](OC(C)=O)C=C[C@H]4[C@@H](C2)N(C)CC[C@@]341
inactive: activity, negative = cell killing [1, 3] 1.1% | activity, negative = cell killing [1, 4] -2.21% | activity, negative = cell killing [1, 6] -13.5% | activity, negative = cell killing ([1]; at 99.2 µM (top of the series), tumour line C) -29.8% | activity, negative = cell killing ([1]; at 108 µM (top of the series), tumour line B) -14.9% | Potency [2]

CC(=O)OO
inactive: activity, negative = cell killing [1, 3] -7.1% | activity, negative = cell killing [1, 4] -0.699% | activity, negative = cell killing [1, 5] -24.9% | activity, negative = cell killing [1, 6] 3.69% | Potency [2]

O=C1C2CC=CCC2C(=O)N1SC(Cl)(Cl)Cl (stereo not given)
active: Potency ([1]; tumour line A) 7.08 µM | Potency ([1]; tumour line B) 20 µM | Potency ([1]; tumour line D) 11.2 µM
inactive: activity, negative = cell killing [1, 6] -4.36%

C[N+]1([O-])[C@@H]2CC[C@H]1CC(OC(=O)C(CO)c1ccccc1)C2 (stereo not given in full)
inactive: activity, negative = cell killing [1, 7] -19.4% | activity, negative = cell killing [1, 8] -4.66% | activity, negative = cell killing [1, 9] -20.9% | activity, negative = cell killing [1, 10] -44.8% | activity, negative = cell killing [1, 3] -7.07% | activity, negative = cell killing [1, 4] 8.25% | activity, negative = cell killing [1, 6] 21.1% | Potency [2]

— PubChem BioAssay (NCATS)
